# PubChem BioAssay AID686971 (National Center for Advancing Translational Sciences (NCATS), 2013)
# Screen size: about 360,000 compounds; about 7,500 (2.1%) were called active. A call without a number means that no potency is given here. Roughly 8% stayed inconclusive and do not appear here. The call rests on the fitted dose curve; in most records, active means well fitted cell-killing curve with a large enough effect; inconclusive means small, poorly fitted or top-dose-only effect, or effect the other way, or another doubt; inactive means no such curve, though single readings can be large or run the other way. For the sample, actives were picked, then their nearest neighbours and some compounds at random. The source holds several records for some structures; these can differ, active in one and inactive in another.
# Test: qHTS for induction of synthetic lethality in tumor cells producing 2HG: qHTS for the HT-1080-IDH1KD cell line
# Details: HT-1080 IDH1 knockdown viability, ATP luminescence, 48 h; series mostly up to 46.1 µM
# From the text: Unbiased genomic sequencing for 22 glioma genomes found recurrent mutation of IDH1 on chromosome 2q33, a gene encoding the cytosolic isoform of IIDH1 associated with the tri-carboxylic acid cycle (TCA) that catalyzes the oxidative decarboxylation of isocitrate, yielding alpha-ketoglutarate and CO2 via NADP+ to NADPH conversion. Subsequent studies confirmed the recurrent IDH mutations in up to 70% of secondary gliomas and in 10% of AML cases. In addition, the somatic mutation of cancer-associated IDH1 is a point mutation resulting in various amino-acid substituents at Arginine132 (IDH1 R132), a key residue found in the enzyme's active site that when mutated, results in the loss-of-function in metabolizing isocitrate but confers a gain-of-function to produce the oncometabolite 2-hydroxyglutarate (2HG). This in effect defines IDH1 as an oncogene and provides an extraordinary opportunity to discover chemical probes against mutant IDH1 that may translate into much needed new therapies for glioma and AML patients.
# This assay aims to perform a synthetic-lethal screen for chemical probes specific for 2HG-producing tumor cells using matched paired cell lines (1) HT-1080-NT fibrosarcoma cell line that overproduces 2HG and (2) HT-1080-IDH1KD cell line which has IDH1 expression knocked-down. Desirable compounds are toxic to the NT fibrosarcoma cell line but not to the IDH1KD cell line. The data in this AID corresponds to the results of the qHTS against the HT-1080 IDH1KD cell line.
# [1] Dang L, Jin S, Su SM. IDH mutations in glioma and acute myeloid leukemia. Trends of Mol Med. 2010; 16(9): 387-97.
# [2] Dang L et al. Cancer-associated IDH1 mutations produce 2-hydroxyglutarate. Nature. 2010; 465(7300):966.
# Molecular Libraries Probe Production Centers Network [MLPCN]
# NIH Chemical Genomics Center [NCGC]
# Assay Submitter (PI): Lenny Dang Ph.D., Agios Pharmaceuticals
# Suspensions of trypsinized HT-1080-IDH1KD cells were dispensed into white, tissue culture-treated, solid 1536-well plates at 5uL/well (750 cells/well final concentration) in RPMI medium supplemented with 5% FBS. Plates were incubated at 37 degrees C for 2 hours, after which 23 nL of compounds or DMSO were delivered to each well using a pin tool. Plates were then incubated at 37 degrees C for an additional 48 hours. CellTiter-Glo viability reagent (Promega) was dispensed into wells (2.5uL/well) and incubated at room temperature for 10 minutes. The plates were measured on a PerkinElmer ViewLux plate reader for luminescent signal (clear filter, 1 sec exp.). DMSO-treated control wells and media-only (no cells) control wells were used to normalize %Activity of identified toxic compounds; DMSO-treated wells corresponded to 0%Activity (100% viability), while media-only controls were used to normalize 100%Activity (0% viability). To minimize variability between cell lines, both HT-1080-NT and HT-1080-IDH1KD lines were dispensed and treated with identical compound series in single batches.
# Concentration-response curves were fitted to the signals arising from the resulting luminescence. The concentration-effect curves were then classified based on curve quality (r2), response magnitude and degree of measured activity, and compounds were subsequently categorized based on their curve class.
# Potency means the concentration at half of the fitted maximal effect.
SMILES,Potency,"activity, negative = toxicity"
Cc1ncoc1C(=O)NCC1=C(c2cccc3ccccc23)C[C@@H]2CC[C@H]1N2Cc1ccco1,inactive,
CC1CCCN1CCC(C(N)=O)(c1ccccc1)c1ccccc1 (stereo not given),inactive,
CC(=O)Cc1ccc(OC(C)C)cc1,inactive,
C[C@H]1CN([C@@H](C)CO)C(=O)CCCn2nncc2CO[C@H]1CN(C)C(=O)Oc1ccccc1,inactive,
COc1cccc(C(c2nnnn2-c2ccc3c(c2)OCCO3)N2CCC3(CC2)C(=O)NCN3c2ccccc2)c1OC (stereo not given),16.4 µM (active),
CC(=O)OC1C2(CC3N4C(=O)C5(CO)SSC4(CC31O)C(=O)N5C)OC(C)C(C)(C)C2=O (stereo not given),0.58 µM (active),
CCOC(=O)c1cccc(C2=C(CNC(=O)c3ccncc3)[C@H]3CC[C@@H](C2)N3Cc2ccccc2)c1,inactive,
O=C1C2CCN(CC2)C1(CO)CO,inactive,
CC(=NCc1ccc2c(c1)OCO2)c1c(O)[nH]c(=O)[nH]c1=O,20.6 µM (active),
CC1CNCCN1c1ccc(Cl)cc1 (stereo not given),inactive,
CC1([N+](=O)[O-])COP(=O)(Nc2ccc(F)cc2)OC1 (stereo not given),inactive,
CCOC(=O)[C@]12Cc3cc(OC)ccc3[C@H]1N(C(C)C)C(=O)c1ccccc12,16.4 µM (active),
CC1C(=O)OC2CCN3CC=C(COC(=O)C(C)(O)C1(C)O)C23 (stereo not given),inactive,
C[C@]12CCC3C(CC[C@H]4C[C@@H](O)CC[C@]34C)C1CC[C@@H]2O (stereo not given in full),inactive,
O=C(NC1CCCCC1)N1Cc2cc(N3CCCCC3)ccc2-n2nncc2C1,inactive,
CC(=O)C1(O)CCC2C3CCC4=C(Cl)C(=O)CCC4(C)C3CCC21C (stereo not given),inactive,
Cc1ccc(OC(=O)N(C)C[C@@H]2OCc3cnnn3CCCC(=O)N([C@H](C)CO)C[C@@H]2C)cc1,inactive,
C[C@]12CC[C@H](O)C[C@H]1CC[C@@H]1C2CC[C@]2(C)[C@@H](C3=CC(=O)OC3)[C@@H](O)C[C@]12O (stereo not given in full),3.66 µM (active),
NC(=O)Nc1cccc(C(F)(F)F)c1,inactive,
CC(C)n1c(=O)c(C=Nc2ccc(Br)cc2)c(O)n(Cc2ccco2)c1=O,inactive,
C[C@]12CCC3C(CC[C@H]4C[C@@H](O)CC[C@]34C)C1C[C@@H](O)[C@H]2O (stereo not given in full),inactive,
COC1C(O)C(C)OC(OC2CCC3(C=O)C(CCC4C3CCC3(C)C(C5=CC(=O)OC5)CCC43O)C2)C1O (stereo not given),0.0184 µM (active),

SMILES,Potency,"activity, negative = toxicity"
COC(=O)C1=C(c2ccc(OCc3ccccc3)cc2)C[C@@H]2CC[C@H]1N2C(=O)NCc1cccc(F)c1,inactive,
Cc1nc2ccccc2c(=O)n1-c1ccc(Cl)cc1Cl,inactive,
CCNS(=O)(=O)c1ccc(NC(=O)Nc2cccc(C(F)(F)F)c2)cc1,11.2 µM (active),
CC(=O)Nc1ccc(C(=O)C(Cc2ccccc2)N(C)C)cc1 (stereo not given),inactive,
CC(C)CN1Cc2cc(N3CCCCC3)ccc2-n2nncc2C1,inactive,
COc1ccc2c3c1O[C@H]1C[C@@H](O)C=C[C@@]31CCN(C)C2,5.8 µM (active),
C[C@H]1CN([C@@H](C)CO)C(=O)CCCn2nncc2CO[C@H]1CN(C)C(=O)Oc1cccc2ccccc12,inactive,
COc1ccc2c(c1O)-c1cccc3c1[C@@H](C2)N(C)CC3,inactive,
COc1ccc2c(c1)NP(=S)(c1ccccc1)N2 (stereo not given),inactive,
CN(C)CC1Oc2ccccc2OC1(O)c1ccccc1 (stereo not given),4.61 µM (active),
COc1ccc(C2C=C(C)Oc3c2c(=O)oc2ccccc32)cc1OC (stereo not given),inactive,
CC=C(C)C(=O)OC1CCN2CC=C(COC(=O)C(O)(C(C)OC)C(C)(C)O)C12 (stereo not given),inactive,
Cc1cc(-c2ccc(N)c(C)c2)ccc1N,inactive,
CCOC(=O)C1(c2ccccc2)CCN(CC(O)c2ccc(NC(C)=O)cc2)CC1 (stereo not given),inactive,
COC(=O)C1=C(c2ccc(OCc3ccccc3)cc2)C[C@@H]2CC[C@H]1N2C(=O)NCc1ccc(Cl)cc1,inactive,
Oc1cc2c(cc1O)CN(C(=S)NCCc1ccc(Cl)cc1)CCC2,inactive,
COC(=O)C[C@H]1CC[C@H]2NC[C@@H](O)COC[C@@H]2O1,inactive,
CN1C2C=C(N(C(=O)c3ccc(Cl)cc3)c3ccccc3)CC1CC2 (stereo not given),,-4% [at 9.24 µM] (inactive)
Cc1nc2nc(C)c(CCC(=O)N3CCC4(CC3)OCCO4)c(C)n2n1,inactive,
CCC(C)(O)C(=O)OC1C(=O)OC2CC3C(C)=CC(=O)C(O)C3(C)C3C4(O)OCC23C1C(C)C4O (stereo not given),0.0411 µM (active),
C[C@]12CCC3C(CC[C@H]4[C@H](O)[C@H](O)CC[C@]34C)C1CC[C@@H]2O (stereo not given in full),inactive,
CSc1ccc(C(=O)C2CCCN(Cc3ccn[nH]3)C2)cc1 (stereo not given),inactive,

SMILES,Potency,"activity, negative = toxicity"
CSCCC(c1nnnn1C(C)(C)C)N1CCC(n2c(=O)[nH]c3ccccc32)CC1 (stereo not given),inactive,
CCCOC(=O)C1C2c3ccccc3C(c3ccccc32)C1C(=O)O (stereo not given),inactive,
O=c1c2ccccc2nc(/C=C/c2ccco2)n1-c1ccccc1O,inactive,
COc1ccc(NC(=O)N2Cc3ccccc3-n3nncc3C2)cc1,inactive,
O=c1c2ccccc2nc(/C=C/c2ccc(F)cc2)n1-c1ccccc1O,20.6 µM (active),
CC(=O)NCC1=C(c2ccc3ccccc3c2)C[C@@H]2CC[C@H]1N2Cc1ccco1,inactive,
O=c1c2ccccc2[nH]c(=S)n1-c1cccc(Cl)c1,inactive,
COc1ccc(C(=O)CC2C(=O)N(C)C(=O)N(C)C2=O)cc1,inactive,
CCOC(=O)CNC(=O)N1Cc2cc(N3CCCCC3)ccc2-n2nncc2C1,inactive,
C[C@]12CCCCC1=CC(=O)C1C2CC[C@@]2(C)C1C[C@@H](F)[C@@H]2O (stereo not given in full),inactive,
COC(=O)N1C(c2ccccc2)C1c1ccccc1 (stereo not given),inactive,
COC(=O)C1=C(c2ccccc2)C[C@@H]2CC[C@H]1N2C(=O)NCc1ccco1,inactive,
S=C(NCCc1ccccc1)N1Cc2cc(N3CCOCC3)ccc2-n2nncc2C1,inactive,
CCOc1ccc(-c2cc(C)[n+](CCN(CC)CC)c(-c3ccc(OCC)cc3)c2)cc1,5.17 µM (active),
COC1=CC=C2[C@H]3Cc4ccc(OC)c5c4[C@@]2(CCN3C)C1O5 (stereo not given in full),inactive,
CCN1CC2C3CCC(C)(O3)C2C1 (stereo not given),inactive,
Cc1ccc(C2CN(C)CC2C(=O)c2ccc(F)cc2)cc1 (stereo not given),inactive,
Cc1cc2ccccn2c1C(C[N+](=O)[O-])c1c(F)cccc1Cl (stereo not given),10.3 µM (active),
C[C@]12CCC3C(CC[C@H]4[C@H](O)[C@H](O)CC[C@]34C)C1CCC2=O (stereo not given in full),inactive,
c1cc2c(cc1CCNC1CCCCCC1)OCO2,inactive,
COc1cc(C(=O)N2Cc3ccc(Br)cc3-n3nncc3C2)cc(OC)c1OC,inactive,
